Hit rate of the full screen: of about 310,000 compounds, about 17,000 (5.5%) were called active. A call without a number means that no potency is given here. Inconclusive results (about 11%) are left out. The full list was thinned out, with actives kept by preference. Unmarked numbers belong to inactive results. Calls come from the whole dose curve; as a rule, active = well fitted inhibition curve with a large enough effect; inconclusive = small, poorly fitted or top-dose-only effect, or effect the other way; inactive = no such curve, though single readings can be large or run the other way.
target: Nuclear receptor ROR-gamma (Mus musculus) (UniProt P51450); assay: qHTS for inhibitors of ROR gamma transcriptional activity; conditions: Drosophila S2 Gal4-RORgamma UAS-luciferase reporter, 20 h; series mostly up to 53.6 µM; note: nearly all actives have a fitted effect of over 60% in size
Source text: NIH Molecular Libraries Probe Production Network [MLPCN] NIH Chemical Genomics Center [NCGC] MLPCN Grant: R03 DA026211-01 Assay Provider: Dan Littman, New York University Assay Overview: The retinoic acid-related orphan receptor (ROR) gamma is a transcription factor that has a central role in the differentiation of Th17 cells, a subset of T helper cells that secrete the inflammatory cytokines IL-17, IL-17F, and IL-22. Th17 cells have been implicated in graft versus host disease, autoimmune disease and asthma. ROR gamma is induced in naive T helper cells in the presence of TGF-beta combined with IL-6, IL-21, or IL-23, and thereafter directs the expression of the Th17 lineage cytokines. To study the mechanism of action of ROR gamma, an insect cell-based assay was screened. This Drosophila Schneider cell line was stably transfected with two vectors: a gene expressing a fusion of the Gal4 DNA binding domain and ROR gamma transactivation domain under the control of the metallothionine promoter and a Photinus luciferase reporter regulated by the Gal4 binding site enhancer, UAS. […] Small molecule inhibitors of ROR gamma activity are detected by a decrease in luciferase reporter activity.
Assay Protocol Summary: For screening, 600 cells in 4 uL/well were dispensed into white solid 1536-well plates (Grenier) using a solenoid-based dispenser. Following transfer of 23 nL compound or DMSO vehicle by a pin tool, the plates were incubated 1 hr at ambient temperature, and 1 uL/well copper sulfate (700 uM final concentration) was added. The plates were centrifuged 15 s at 1000 RPM and incubated 20 hr at ambient temperature. After addition of 1.5 uL Photinus luciferase detection reagent, the plates were incubated 10 min at ambient temperature and then read by an ViewLux (Perkin Elmer) to detect luminescence. Keywords: NIH Roadmap, MLPCN, MLI, MLSMR, qHTS, NCGC, qHTS, nuclear hormone receptor, retinoic acid-related orphan receptor, ROR gamma
Potency is the fitted concentration of half-maximal effect.

Sequence of Nuclear receptor ROR-gamma (Mus musculus) (P51450 whole entry, looked up, the tested form may be a part): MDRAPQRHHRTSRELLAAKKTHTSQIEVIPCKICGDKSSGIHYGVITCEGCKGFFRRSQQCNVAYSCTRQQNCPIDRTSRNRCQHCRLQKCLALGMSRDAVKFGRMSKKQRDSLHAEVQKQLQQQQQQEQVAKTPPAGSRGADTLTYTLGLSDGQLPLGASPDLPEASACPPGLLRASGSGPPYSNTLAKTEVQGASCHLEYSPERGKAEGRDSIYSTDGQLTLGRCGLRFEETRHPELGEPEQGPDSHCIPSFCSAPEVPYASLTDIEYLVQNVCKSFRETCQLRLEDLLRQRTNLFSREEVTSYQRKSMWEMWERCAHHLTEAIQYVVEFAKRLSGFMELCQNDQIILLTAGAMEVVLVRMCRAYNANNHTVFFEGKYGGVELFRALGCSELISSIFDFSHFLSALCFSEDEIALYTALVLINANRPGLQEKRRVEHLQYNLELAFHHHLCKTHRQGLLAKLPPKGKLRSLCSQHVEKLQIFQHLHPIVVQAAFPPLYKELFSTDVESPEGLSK

Structure (SMILES)	Potency	activity change, negative = inhibition
CN(c1ccccc1)S(=O)(=O)c1cccc(NC(=O)Cc2c(F)cccc2Cl)c1	inactive	–
CC(C)(C)c1ccc(C(=O)N2CCN(CCNC(=O)C(=O)Nc3ccc(F)cc3)CC2)cc1	inactive	–
O=C(Nc1nncs1)c1ccccc1NS(=O)(=O)c1cccs1	inactive	–
Cc1cccc(CN2CCC(n3nccc3NC(=O)c3ccccc3C)CC2)n1	inactive	–
Cc1ccc(OCc2cc(C(=O)N(C)CCc3ccccc3)no2)cc1C	inactive	–
COc1ccc(NC(=O)Nc2cccc3cccnc23)cc1	inactive	–
COc1ccc(/C=C2\SC(=O)N(CCC(=O)NCCCn3ccnc3)C2=O)cc1	inactive	–
CCOCC(=O)Nc1cc(OC)c(Cl)cc1OC	inactive	–
CCOC(=O)N1CCN(Cc2nc3cc(NC(=O)CC)ccc3n2CC)CC1	inactive	–
Cc1c(C)c2c(OCC(=O)NCCCO)cc3c(c2oc1=O)CCC(C)(C)O3	inactive	–
COc1ccc(-n2nc(C(=O)NCC(=O)N3CCN(c4ccccc4OC)CC3)c3ccccc3c2=O)c(OC)c1	inactive	–
Cc1cc(Cl)ccc1C(=O)C1CCCN(C(=O)c2nonc2C)C1 (centres undefined)	inactive	–
CCCCC[C@H]1CN(C2CCCCC2)C(=O)[C@@H]1CC(=O)NCc1ccc(OC)cc1	inactive	–
CSCC[C@H](NC(=O)N1CCn2c1nc1ccccc12)C(=O)NC1CCCCC1	inactive	–
CCOc1ccc2nc(/N=C/c3nc(-c4ccccc4)oc3O)sc2c1	–	-14.9% [at 10 µM]
Cc1nn(C)c(Cl)c1CN1CCC(Oc2ccc(C(=O)N3CCCC3)cc2)CC1	inactive	–
COc1ccc(NC(=O)N2CCC(Cc3ccccc3)CC2)cc1	inactive	–
CC1CCN(C(=O)CCc2nnc3ccc(NCc4ccco4)nn23)CC1	inactive	–
CCOC(=O)N/N=C/c1cccnc1	inactive	–
COc1cc(/C=N/O)cc(Br)c1OCc1cccc(Cl)c1	10 µM (active)	–
COc1ccccc1NC(=O)C1=C(C)Nc2ncnn2C1c1ccc(C)o1 (centres undefined)	inactive	–
O=C1CSC(=S)N1/N=C/c1ccc(O)c([N+](=O)[O-])c1	8.91 µM (active)	–
CCc1[nH]nc(C(=O)N2CCCC(CO)(Cc3ccc(F)cc3F)C2)c1C (centres undefined)	inactive	–

Structure (SMILES)	Potency	activity change, negative = inhibition
O=C1CCCCN1CCCC(=O)N1CCCC(Nc2ccc(F)cc2)C1 (centres undefined)	inactive	–
CCOC(=O)Cn1c(O)c(N=NC(=O)CNC(=O)Cc2ccccc2)c2ccccc21	inactive	–
C=CCOc1cccc(CNn2cn[nH]c2=S)c1	10 µM (active)	–
CC1CC(C)CN(C(=O)C2CC(=O)N(c3ccc(F)cc3)C2)C1 (centres undefined)	inactive	–
c1ccc(CN=C2Nc3ccccc3CS2)nc1	11.2 µM (active)	–
COc1ccc2nc(Nc3nc4cc5c(cc4s3)OCCO5)sc2c1	12.6 µM (active)	–
COc1ccc(C)cc1NC(=O)CNCc1cccs1	inactive	–
Cc1ccccc1Nc1nnc(C)c(=O)[nH]1	inactive	–
Cc1ccc(-n2cc(CN(C)Cc3nccn3C)c(-c3cccc(C)c3)n2)cc1	7.94 µM (active)	–
Cc1cc2c(c(=O)n1Cc1ccccc1)C1O[C@](CCCCN3C(=O)c4ccccc4C3=O)(Cc3ccccc31)O2	–	18.4% [at 10 µM]
Cn1c(CC(=O)Nc2ccccc2)nnc1SCC(=O)c1ccccc1	3.55 µM (active)	–
Cc1ccc(C2NC(=S)NC3=C2N2CCC3CC2)cc1 (centres undefined)	11.2 µM (active)	–
COc1ccc(NC(=S)NCCN2CCC(C)CC2)cc1	inactive	–
CC1=CC(C)(C)Nc2ccc(OC(=O)CN3C(=O)C4CCCCC4C3=O)cc21 (centres undefined)	4.47 µM (active)	–
CS(=O)(=O)Nc1cccc(C2=NN(C(=O)c3cccc(F)c3)C(c3cccs3)C2)c1 (centres undefined)	inactive	–
Cc1ccccc1-c1n[nH]c(=S)n1C	2.82 µM (active)	–
O=c1c2cc(Br)ccc2nc(-c2cccc(Cl)c2)n1O	12.6 µM (active)	–
Clc1ccc(CSc2nnc(/C=C/c3ccccc3)o2)c(Cl)c1	inactive	–
COC(=O)c1ccc2c(=O)n(CCN3CCOCC3)c(SCC(=O)Nc3cccc(OC)c3)nc2c1	inactive	–
CC(C)(C)OC(=O)N1CCC(C(=O)NNC(=O)c2ccc(Cl)cc2Cl)CC1	inactive	–
CC(C(=O)NC1CCCCC1)N1C(=O)c2cccc3cccc1c23 (centres undefined)	inactive	–
COCC1CCN(C(=O)CCc2nnc(C3(c4ccc(Cl)cc4)CCC3)o2)C1 (centres undefined)	inactive	–
COCCCNC(=O)Cn1cc(/C=C(\C#N)C(=O)N2CCN(c3ccccc3)CC2)c2ccccc21	inactive	–

Structure (SMILES)	Potency	activity change, negative = inhibition
O=C(CCC(=O)Nc1ccccc1)N/N=C/c1ccccc1F	inactive	–
CCCc1nn2c(=O)cc(CSCC(=O)Nc3cccc(C)c3)nc2s1	inactive	–
C=C(C)CNC(=S)/N=c1\scc(C)n1CC	7.94 µM (active)	–
Cc1cc(C)c(C#N)c(N2CCC(C(N)=O)CC2)n1	inactive	–
CCOC(=O)C1=C(C)c2ccccc2OC1(C)C(=O)OCC (centres undefined)	inactive	–
COc1ccc(CCN2C(=O)c3[nH]nc(-c4ccccc4O)c3C2c2ccc(C)cc2)cc1OC (centres undefined)	inactive	–
Cc1ccc(CNC(=O)CCS(=O)(=O)c2ccc3c(c2)CC(C)N3C(=O)C2CC2)o1 (centres undefined)	inactive	–
CCOc1ccc(-n2c(SCC(=O)OC)nc3sc4c(c3c2=O)CCN(C)C4)cc1	inactive	–
O=C(NCc1ccccc1Cl)C1CCN(c2ncnc3c2nc2n3CCCCC2)CC1	inactive	–
Fc1cc(Br)ccc1NC(=S)Nc1cccnc1	inactive	–
NC(=O)c1cc2ccccc2o/c1=N/NC(=O)c1cccc(F)c1	inactive	–
CCOC(=O)c1cccc(NC(=O)CN2C(=O)C3CC=CCC3C2=O)c1 (centres undefined)	inactive	–
Cc1cccc(C(=O)NC(=S)N(C)C2CCCCC2)c1	1.78 µM (active)	–
Oc1oc(-c2ccccc2Br)nc1/C=N/c1ccccn1	8.91 µM (active)	–
O=C(Nc1ccc(S(=O)(=O)Nc2ccccn2)cc1)c1ccccc1	inactive	–
CCOC(=O)c1c(NC(=S)NC)sc2c1CCCC2	0.891 µM (active)	–
Cc1ccc(-c2ccnc3[nH]n(-c4ccccc4)c(=O)c23)cc1	inactive	–
O=C1CSC(c2ccccc2)N1c1nc(-c2ccc(Cl)cc2Cl)cs1 (centres undefined)	inactive	–
Cc1cc(/C=N/Nc2ccc([N+](=O)[O-])cn2)c(C)n1-c1cccc(C(=O)O)c1	inactive	–
COCc1c(C(=O)N/N=C(\C)c2ccncc2)nnn1-c1nonc1N	inactive	–
Oc1ccc(/C=N/NC2=NCCCCC2)c(O)c1	11.2 µM (active)	–
COc1cc(C(=O)NCc2nnc(SCC(=O)c3ccc(Cl)cc3)o2)cc(OC)c1OC	inactive	–
CCC(=O)NC(=S)Nc1ccc(NC(=O)c2ccco2)c(Cl)c1	2.51 µM (active)	–

Source: PubChem BioAssay AID2551 (National Center for Advancing Translational Sciences (NCATS), 2010)
